Compound activity deposited in PubChem BioAssay by National Center for Advancing Translational Sciences (NCATS).
The list is not random: actives were taken first. Their share in the collection is about 8%.
HT1080NT lethal – kills 2HG-producing HT-1080-NT fibrosarcoma cells | HT-1080-NT fibrosarcoma viability, CellTiter-Glo ATP luminescence, 48 h | Potency, µM (highest dose often 46.1 µM), most hits filed as cytotoxic | 1.6% of 360,000 active | AID 686970;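 also: NT is the 2HG producing partner of a matched IDH1 knockdown line; nearly all actives have a fitted effect of over 55% in size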
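HT-1080-NT fibrosarcoma cells (2HG-overproducing), 750 cells/well in RPMI with 5% FBS, dosed after 2 h and incubated 48 h at 37C. CellTiter-Glo luminescence normalized to DMSO and no-cell wells; concentration-response curves fitted and classed.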
KB-3-1 tox – KB-3-1 parental cell cytotoxicity. 1.4% of 400,000 active. Potency, µM (doses to about 46.1 µM), hits mostly cytotoxic. KB-3-1 viability, CellTiter-Glo ATP luminescence, 72 h; also: nearly all actives have a fitted effect of over 60% in size
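Parental KB-3-1 adenocarcinoma cells in phenol-red-free DMEM with 10% FBS were pin-treated with compounds at several concentrations, incubated 72 h at 37 °C, and viability read by CellTiter-Glo luminescence; concentration-effect curves were fitted after normalization.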
KB-V1 cytotox – KB-V1 MDR subline cytotoxicity. KB-V1 MDR cells viability, CellTiter-Glo, 72 h. 3.4% of 400,000 active. Potency, µM (doses to about 46.1 µM), hits mostly cytotoxic; also: nearly all actives have a fitted effect of over 60% in size
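Drug-selected KB-V1 cells, grown in DMEM lacking phenol red with 10% FBS, receive compound titrations; after three days at 37 degrees C, surviving cell ATP is quantified by CellTiter-Glo luminescence and responses normalized and curve-fitted.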
HT1080 IDH1KD tx – kills HT-1080 cells with IDH1 knockdown; Potency, µM (top dose mostly 46.1 µM), hits mostly cytotoxic; HT-1080 IDH1 knockdown viability, ATP luminescence, 48 h; 2% of 360,000 active
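Using the IDH1-knockdown HT-1080 line run in the same batch and compound series as the NT line, viability after 48 h at 37 °C was determined by CellTiter-Glo luminescence and expressed as % activity.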
SW480 rerep – DNA re-replication induction in SW480 cells. SW480 DNA re-replication, Hoechst DNA content imaging, 48 h. Potency, µM (titrated, usually from 46.1 µM), actives largely listed as activators. 1.8% of 340,000 active; also: nearly all actives have a fitted effect of over 55% in size
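Hoechst fluorescence of nuclei (405 nm excitation, 500-530 nm emission) measured by plate-scanning imager after 48 hr compound exposure at 37 C; re-replication scored as increased number of nuclei with elevated intensity.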
MCF10A rerep – DNA re-replication induction in MCF 10a cells. MCF 10A DNA re-replication, Hoechst nuclear intensity, 48 h. Potency, µM (top dose mostly 46.1 µM), hits mostly activators. 2.9% of 350,000 active; also: nearly all actives have a fitted effect of over 50% in size
Numbers stand for hits; 0 = inactive; ? = inconclusive; - = not tested or not shown; [ ] = remark or other dose. Calls follow the shape of the dose curve; as a rule, active = well fitted curve in the direction sought with a large enough effect; inconclusive = small, poorly fitted or top-dose-only effect, or another doubt; inactive = no such curve, though single readings can be large; an effect the other way counts as inactive or inconclusive.

SMILES	HT1080NT lethal	KB-3-1 tox	KB-V1 cytotox	HT1080 IDH1KD tx	SW480 rerep	MCF10A rerep
CC(C)(C)c1ccc(/C=C/C(=O)Nc2ccncc2)cc1	?	0	?	?	?	?
CC(=O)c1ccc(NC(=S)Nc2cccc(Cl)c2C)cc1	0	0	0	0	0	0
COc1ccc(Cn2ccc3nc(C)c(C(=O)Nc4cccc(SC)c4)cc3c2=O)cc1	-	0	0	-	-	-
CCN(CC)CCCNc1nc2ccccc2c2[nH]c3ccc(OC)cc3c12	?	?	16.4µM	20.6µM	?	0
Cc1cc(C)c2cc3c(N)c(C(=O)N4CCOCC4)sc3nc2c1	0	0	0	0	0	0
CCOC(=O)COc1cc(N)c(Cl)cc1Cl	0	0	0	0	0	6.5µM
Cc1cc(C)c(NC(=O)CSc2nc3ccc(NC(=O)CSc4nnnn4Cc4ccccc4)cc3s2)c(C)c1	0	0	6.51µM	0	0	0
COc1ccc2nc(SCC(=O)N3CCCCCC3)c(C#N)cc2c1	0	0	?	0	0	?
O=c1[nH]c2ccc(NCc3ccc(-c4ccc(F)cc4)o3)cc2[nH]1	-	0	0	-	-	-
COc1ccc(C(C)(C)C)cc1NC(=O)CSc1ncn[nH]1	0	0	0	0	0	0
Cc1ccc(OCc2cc(C(=O)N3CCN(C4CCCCC4)CC3)no2)cc1C	0	0	0	0	0	12µM
Cc1ccc(CNc2ncccc2-c2nc3cc(Cl)ccc3o2)cc1	?	0	?	0	0	?
CCCC1=C(C(=O)OCC)C(c2ccc(OC)c(CSc3ccccn3)c2)C(C#N)=C(N)O1 (configuration not stated)	0	0	21µM	0	0	?
CCN(CC)CCN1C(=O)/C(=C\c2ccc(Cl)c([N+](=O)[O-])c2)SC1=Nc1ccc(OC)cc1	2.6µM	?	0	3.3µM	3.7µM	?
Cc1ccc(S(=O)(=O)N2CCOCC2)cc1C(=O)OCC(=O)N1CCc2ccccc2C1	?	0	11.6µM	0	0	0
O=C(O)c1cccnc1Nc1ccc(Cl)cc1	0	7.3µM	12µM	0	?	0
CCNc1nc(NCC)nc(OCCOC(=O)Nc2ccccc2)n1	0	0	0	0	0	0
Cc1ccc(Oc2ncccc2C(=O)NC2CCSC2=O)cc1 (configuration not stated)	0	0	0	0	?	0[9.22 µM]
CCCCNC1CCS(=O)(=O)C1 (configuration not stated)	0	0	0	0	0	?
CSC(=S)NCc1cccnc1	?	26µM	0	?	3.7µM	3.3µM
CCOC(=O)CSc1nc2c(c(=O)[nH]1)C(C)(CC)Cc1ccccc1-2 (configuration not stated)	?	?	?	5.8µM	?	?
COc1ccc(-c2sc3ccccc3c2/C=C/c2ccc(OC)c(OC)c2)cc1	0	0	0	0	0	?
COc1cccc(CN(C)C(=O)CNC(=O)c2ccc(-c3ccccc3)cc2)c1OC	?	0	?	4.6µM	0	0
COc1ccccc1-c1cc(C(=O)Nc2ccc(F)cc2F)no1	0	0	0	0	0	0
COc1ccc2cc(Br)ccc2c1CC(=O)NC(C)C	0	0	?	0	0	0
SMILES	HT1080NT lethal	KB-3-1 tox	KB-V1 cytotox	HT1080 IDH1KD tx	SW480 rerep	MCF10A rerep
CC1CCCC(N2CCN(C(=O)c3ccc([N+](=O)[O-])cc3)CC2)C1 (configuration not stated)	0	0	0	0	8.2µM	?
COc1ccc(/C=N/NC(=S)Nc2ccccc2)cc1COc1ccc(F)cc1	0	0	0	0	0	?
COc1cc(/C=C/C2=NC(=O)C(C)(C)O2)ccc1O	0	0	0	0	0	0
N#CC(c1ccccc1)N(CCCCl)C(=O)c1ccccc1 (configuration not stated)	0	0	0	0	15µM	?
O=C(NCCc1ccccc1)c1cccc2c1C(=O)N(C1CCCCC1)C2	0	0	0	0	0	0
Cc1ccc(S(=O)(=O)N2CCOCC2)cc1NC(=O)CN1CCC(Cc2ccccc2)CC1	0	21µM	0	0	0	0
O=C(COc1ccccc1-c1ccccc1)N/N=C/c1ccc2ccccc2c1	?	1.3µM	?	1.2µM	1.3µM	?
CCn1c(SCC(=O)Nc2ccc3c(c2)OCO3)nnc1-c1cnccn1	0	0	21µM	0	0	0
CC(=C/c1ccccc1)/C=N/NC(=O)c1cccs1	0	0	?	0	0	0
CCOCc1nc(N)[nH]c(=O)c1Cc1ccc(OC(C)C)cc1	0	0	0	0	0	0
COC(=O)c1cc(=O)n(Cc2ccco2)c(=Nc2ccc(F)c(Cl)c2)s1	?	18µM	?	?	?	7.3µM
CCN1CCN(CCNC(=O)c2ccc(/C=C3\Sc4ccccc4N(Cc4ccccc4F)C3=O)cc2)CC1	16µM	0	?	21µM	18µM	13µM
C=CCn1c(=O)c2c(nc3n2CCN3c2cccc(Cl)c2C)n(C)c1=O	0	0	8.2µM	0	0	0
CCOc1ccc(-c2cc(C(=O)Nc3ccc4c(c3)OCCO4)c3ccccc3n2)cc1	?	18µM	?	?	0	0
O=C(O)C1CC(O)CN1C(=S)Nc1ccccc1 (configuration not stated)	0	0	0	0	0	0
CCn1ccc(C(=O)NC2=NCCS2)n1	0	0	0	0	23.1µM	0
CCc1nc(N)nc(N)c1-c1ccc(Cl)c([N+](=O)[O-])c1	?	0.651µM	0	0.184µM	0	0
Cc1c(Cl)cccc1NC(=S)N(CCN(C)C)C(C)c1ccccn1 (configuration not stated)	0	0	0	0	0	0
Cc1ccc(S(=O)(=O)N(CC(=O)N/N=C/c2ccco2)c2cc(Cl)cc(Cl)c2)cc1	?	0	18.4µM	?	0	?
COc1ccc(OC)c(NC(=O)COC(=O)c2nc(Cl)ccc2Cl)c1	0	0	?	0	0	0
CCC(=O)Oc1ccc2c(=O)c(-c3ccc4ccccc4n3)c(CC)oc2c1C	0	0	13µM	?	0	0
CN(C)CCNC(=O)c1sc2nc(-c3ccccc3)cc(C(F)(F)F)c2c1N	23µM	?	?	18µM	?	?
